Reference: PubChem BioAssay

Test: viability loss of caspase-8 NB7 cells with TRAIL – with/without TRAIL, luminescence panel, confirmation (AID 651596)
Details: NB7 neuroblastoma + caspase-8, without TRAIL, NB7 Caspase-8, without TRAIL, mean of runs, at 10 µM

Compound	activity [%]
CCc1nnc(NC(=O)c2nc(S(=O)(=O)Cc3ccccc3)ncc2Cl)s1	74.3
COc1ccc2cc3cc(C(=O)NC4CC4)sc3nc2c1	81.4
CC(C)c1ccc(NC(=O)Nc2nc(C(N)C3CCCCC3)cs2)cc1 (stereo not given)	99.3
Cc1ccc2nc(-c3ccncc3)cc(C(=O)Nc3ccncc3)c2c1	6.6
CC(C)(C)OC(=O)NCCCC[C@H](NC(=O)c1nc[nH]c1C(=O)NC(c1ccccc1)c1ccccc1)C(=O)OC(C)(C)C	23.8
O=C(Nc1cccc(O)c1)c1noc2c1CCc1ccccc1-2	67.1
CCCCOc1ccc(-c2nc(=S)[nH][nH]2)cc1	66.6
Cc1cc(C(=O)COC(=O)c2n[nH]c3ccccc23)c(C)n1CC1CCCO1 (stereo not given)	75.2
CSc1ccc(NC(=O)Nc2cc(C)ccn2)cc1	35.7
CCCCCN=Cc1c(C)[nH]n(-c2nc3ccccc3s2)c1=O	95.9
O=C(CSc1nnc(-c2ccccc2Cl)o1)Nc1ccccn1	74
Cc1cccc(N2CCN(C(=S)Nc3ccc4nc(N5CCN(C)CC5)cc(C)c4c3)CC2)c1C	99.2
O=C(/C=C/c1ccc(F)cc1)NC(=S)Nc1ccccc1C(=O)NC1CCCCC1	-0.275
Oc1ccc(-c2cnc(-c3ccc(O)cc3)nc2)cc1	93.3
Cc1ccc(O)c(-c2cc(-c3ccc(F)cc3)no2)c1	57.8
COc1ccc(-c2cc(C(=O)OCC(=O)N3CCOCC3)c3ccccc3n2)cc1	49.6
Clc1ccc(CSc2nc3ccncc3[nH]2)cc1	96.1
COc1ccc(NC(=O)c2ccc(C)cc2)cc1	60.3
CC(C)(C)c1ccc2c(c1)OC(C(=O)N/N=C\c1ccc[nH]1)CO2 (stereo not given)	43.6
CNC[C@@H](Cc1ccccc1)NC[C@@H](CC1CCCCC1)NCCCc1ccccc1	99.6

Compound	activity [%]
C=C(C)c1nc(Oc2ccccc2)nc(Oc2ccccc2)n1	77.6
COC(=O)CSc1nnc(NC(=O)/C=C\c2ccc3c(c2)OCO3)s1	66.2
O=C(CCl)N=c1sccn1Cc1ccc(Cl)cc1Cl	99.2
Cc1ccc2sc(NC(=O)CSc3nc(C)cc(C)c3C#N)nc2c1	57.3
Clc1ccc(-c2nc(-c3cnccn3)no2)cc1	39.1
Cc1ccc2nc(N(CCCN(C)C)C(=O)c3ccc(S(=O)(=O)N4CCc5ccccc5C4)cc3)sc2c1	68.3
O=C(c1ccc(CSc2nc3ccncc3[nH]2)cc1)N1CCCCCC1	82.1
COc1ccc2nc(Nc3ccccc3)sc2c1	38.6
COc1ccc2[nH]c(-c3ccc(C)cc3)cc(=O)c2c1	87.8
CCOC(=O)c1sc(NC(=O)c2ccccc2OC)nc1C	31.9
CCCC(=O)N1CCN(c2ccc(NC(=O)c3cc4ccccc4o3)cc2Cl)CC1	58.6
C/C(=N\NC(=O)c1ccc(Cl)cc1)c1ccccn1	51
COc1ccc(C(=O)Nc2ccc3ccccc3c2)cc1	74.5
C=CCn1c(C)cc(C(=O)CN2C(=O)c3ccccc3C2=O)c1C	57.3
CCN(CC)C(=O)c1nn(-c2ccccc2)c2c1C1CCC2(C)C1(C)C (stereo not given)	8.65
CCc1nn2cc(-c3ccccc3)nc2s1	78.6
O=c1c2c(nc3cc(-c4ccc(F)cc4)[nH]n13)CCCC2	68.3
COC(=O)[C@@H]1Cc2c([nH]c3ccccc23)C(C)(C)N1C(=O)CCl	98
Cc1ccsc1C(=O)Nc1ccc2c(c1)OCCO2	45.1
COc1ccc(C(=O)N/N=C/c2cccnc2)cc1	40
